From PubChem BioAssay
Only a selection was taken, and hits are over-represented in it overall.
Pf Dd2 inh – qHTS Primary assay for Inhibitors of Plasmodium falciparum Dd2 growth in vitro; P. falciparum Dd2 growth, SYBR Green, 72 h; AID 1347417, 2020; Potency, µM (series often up to 28.9 µM), inactives show top-dose activity, negative = inhibition, hits mostly inhibitors; 120,000 tested, 4.3% active; active = well fitted inhibition curve with a large enough effect;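 note: plate controls were DMSO vehicle for no effect and reference drug for full effect; nearly all actives have a fitted effect of over 65% in size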
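Infected erythrocytes (Dd2, 0.3% parasitemia, 2.5% hematocrit final) are added to compound in RPMI-1640/Albumax II medium, grown 72 h at 37C in low oxygen, then lysed with saponin/Triton-X containing SYBR Green and read by fluorescence.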
* = called active by the depositor; ! = not active in a repeat; [ ] = dose if it differs, or a comment. Potency is the fitted concentration of half-maximal effect.

For O=C(c1ccccc1F)N1CCC2(C1)C(=O)N(c1ccccc1)c1ccccc12 (configuration not stated) the results were Pf Dd2 inh -25.8%.
`CCN(C(=O)Cn1c(=O)n(Cc2ccc3c(c2)OCO3)c(=O)c2ccc(C(=O)NC3CCCCC3)cc21)c1cccc(C)c1` gave Pf Dd2 inh 1.26µM*.
`O=C(c1ccc2c(c1)N(Cc1ccccc1)C(=O)c1ccccc1S2(=O)=O)N1CCN(Cc2ccccc2)CC1` gave Pf Dd2 inh 8.91µM*.
Screening CCS(=O)(=O)c1ncc(N(Cc2ccccc2)Cc2ccco2)c(C(=O)Nc2ccc(C)c(C)c2)n1 returned Pf Dd2 inh 5.01µM*.
For CC(C)(C)OC(=O)N1CCC(c2c(C(=O)N3CCN(c4ccccn4)CC3)cnn2-c2ccc(F)cc2)CC1 the results were Pf Dd2 inh -4.8%.
`Cc1ccc(C(=O)N2CCC3(CC2)N(C)C(=O)CS3(=O)=O)s1` gave Pf Dd2 inh 6.9%.
Screening O=C(c1ccc(N2CCCC(O)C2)nc1)N1CCC(N2CCOCC2)CC1 (configuration not stated) returned Pf Dd2 inh 21.3%.
Cn1nccc1C(O)c1cc2n(n1)CCCN(c1nc3ccccc3s1)C2 (configuration not stated) was read as Pf Dd2 inh -4.2%.
`O=C(c1ccc(Cl)cc1)N1CCC2(CN[S+](=O)([O-])c3cccnc3O2)C1` (configuration not stated) gave Pf Dd2 inh 16.8%.
For O=C(NCC(c1cccnc1)N1CCN(Cc2ccccc2)CC1)C(=O)Nc1ccc(Cl)cc1 (configuration not stated) the results were Pf Dd2 inh 14.1µM*.
Screening CCc1csc(CNC2CCC3(CCNCC3)CC2)n1 returned Pf Dd2 inh -11.6%.
For COc1ccc(C(=O)NCC23CCC=C2N(C)C(=O)CC3)cn1 (configuration not stated) the results were Pf Dd2 inh -27.4%.
`CCCOc1cc(C)c2c(c1C)C[C@H](C(C)C(=O)N1CCN(CCO)CC1)CC2` (some centres not stated) gave Pf Dd2 inh inactive.
O=C(O)C1CCc2nnc(C3CCN(C(=O)c4ccccc4)C3)n21 (configuration not stated) was read as Pf Dd2 inh 14.9%.
Cc1ccc(-c2c(C(=O)N(C)Cc3ccccc3)oc(=O)c3ccccc23)cc1 was read as Pf Dd2 inh -12.5%.
COc1ccc(CC(=O)Nc2sc3c(c2C(=O)Nc2ccc(C)cc2)CCCCC3)cc1 was read as Pf Dd2 inh -23.0%.
Screening Cc1cc(C(=O)N2CC[C@H](CO)[C@H](O)C2)cc2sc(N)nc12 returned Pf Dd2 inh -5.8%.
`COc1ccc(C2C=C(c3ccc(Cl)cc3)Nc3nc(-c4ccc(Cl)cc4)nn32)cc1` (configuration not stated) gave Pf Dd2 inh 0.1µM*.
CCN1c2cc(C(=O)NCc3ccc(C)c(C)c3)ccc2C(=O)N2CCCCCC21 (configuration not stated) was read as Pf Dd2 inh -2.8%.
COc1ccc(C2C(C(=O)Nc3ccccc3)=C(C)Nc3nc(-c4ccccc4)nn32)c(OC)c1 (configuration not stated) was read as Pf Dd2 inh inactive.
For Cn1cc(-c2ccccc2F)c2nc(COc3ccc(C(=O)O)cc3)cn2c1=O the results were Pf Dd2 inh -14.0%[44.1 µM].
For CCCn1cc(-c2ccncc2)cc1C(=O)NC(C)c1ccc(OC)cc1 (configuration not stated) the results were Pf Dd2 inh 7.94µM*.
COc1cccc(-c2ccccc2NC(=O)C2CCN(Cc3ccccc3F)CC2)c1 was read as Pf Dd2 inh -19.5%.
O=C(CCC[C@H]1NC[C@@H]2C[C@H]1CN(Cc1ccccc1)C2)NCCN1CCCCC1 was read as Pf Dd2 inh -23.9%.
Screening CCn1cc(-c2ccc(OC)cc2)cc1C(=O)NC(C)c1cccnc1 (configuration not stated) returned Pf Dd2 inh -21.6%.
`CCS(=O)(=O)N1CCCC(c2nc(-c3ccccc3)no2)CCNC(=O)CC1` (configuration not stated) gave Pf Dd2 inh -23.3%.
`COc1ccc(Cl)cc1NC(=O)C[C@H]1NC(=O)c2ccccc2NC1=O` gave Pf Dd2 inh -22.5%.
CCOC(=O)C1CCN(C(=O)CN2c3ccc(CC)cc3-c3ccccc3S2(=O)=O)CC1 was read as Pf Dd2 inh -0.8%.
For O=C(NC1CCCC1)N1CCC2(C1)C(=O)N(CCc1ccccc1)c1ccccc12 (configuration not stated) the results were Pf Dd2 inh 7.94µM*!.
For Cc1cc(C)cc(NC(=O)Cn2c(-c3cccc(Cl)c3)nc(C)c(CCO)c2=O)c1 the results were Pf Dd2 inh 10µM*.
For NC(c1ccccc1)c1nnc2n1CCN(C(=O)N1CCCCC1)C2 (configuration not stated) the results were Pf Dd2 inh 26.7%.
COc1cccc(CNC(=O)[C@@H]2C[C@@H](O)CN2C2CCN(C(=O)c3sc(C)nc3C)CC2)c1 was read as Pf Dd2 inh -19.1%.
Screening COc1ccc(-c2ccc3nnc(CNC(=O)c4ccc(C)c(C)c4)n3n2)cc1 returned Pf Dd2 inh -22.5%.
`O=C(CN1C(=O)NC2(CCOCC2)C1=O)Nc1ccccc1Cl` gave Pf Dd2 inh 46.8%.
Screening Cn1cc(CC(=O)N2CCCc3ncc(C(=O)NCc4ccoc4)cc32)c2ccccc21 returned Pf Dd2 inh inactive.
COc1ccccc1C(=O)N1CC(Oc2ccc(F)cc2C)C1 was read as Pf Dd2 inh -19.6%[44.1 µM].
O=C1NCCCCCN(C(=O)Nc2ccccc2)[C@H]2CCCC[C@@H]12 was read as Pf Dd2 inh -14.6%.
`c1ccc(C2CNC2)nc1` gave Pf Dd2 inh -2.1%[76.6 µM].
For CC(C(=O)NCc1cccc(F)c1)C1CCOCC1 (configuration not stated) the results were Pf Dd2 inh 14.1%.
Screening O=C(CCN1CCOC(C(F)(F)F)C1)NCc1ccccc1Cl (configuration not stated) returned Pf Dd2 inh -10.7%.
Screening Cn1nc(C(=O)NC2CCCc3c2[nH]c2ccccc32)c2ccccc2c1=O (configuration not stated) returned Pf Dd2 inh 7.08µM*.
Screening CC(C)(C)CC(=O)N1CC[C@H]2COC(=O)N2c2cc(F)ccc2C1 returned Pf Dd2 inh 31.1%[44.1 µM].
For Cc1cc(C)n(-c2nc3ccccc3nc2Nc2cc(Cl)ccc2C)n1 the results were Pf Dd2 inh 31.1%.
O=C(NCc1ccccc1Cl)C1CCN(c2cnc3nccnc3c2)CC1 was read as Pf Dd2 inh 11.2%.
`CCOC(=O)c1ccc(NC(=O)N2Cc3[nH]cnc3C[C@H]2c2nc(-c3ccc(OC(F)(F)F)cc3)no2)cc1` gave Pf Dd2 inh inactive.
For COc1ccc(S(=O)(=O)Nc2ccc(C)n(CC(=O)NCc3ccccc3)c2=O)cc1 the results were Pf Dd2 inh -12.9%.
For O=C(c1ccc2c(c1)OCO2)N1CC(Oc2ccc(F)c(F)c2)C1 the results were Pf Dd2 inh 9.4%.
`O=C(Nc1ccc(F)c(F)c1)C1CCCN(S(=O)(=O)c2cccc3nonc23)C1` (configuration not stated) gave Pf Dd2 inh 31.4%.
Screening Cc1ccc(CN2CCN(C(=O)C3Cn4cccc4C(=O)N3C)CC2)cc1 (configuration not stated) returned Pf Dd2 inh inactive.
`CC(C)[S+](=O)([O-])N1CCC(c2nnc3n2C(C(=O)O)CC3)CC1` (configuration not stated) gave Pf Dd2 inh 18.2%.
For CC1=C(C(=O)Nc2ccc(C)cc2C)C(c2ccc(Br)cc2)n2ncc(C(=O)Nc3cccc(C)c3)c2N1 (configuration not stated) the results were Pf Dd2 inh 1.12µM*.
`O=C(CN1CCCCCC1)N1CCC(N2C(=O)C3(CCCC3)C2c2ccccc2)CC1` (configuration not stated) gave Pf Dd2 inh 4.47µM*.
`Cc1cn2nnc(C(=O)N3CCC(C(=O)Nc4ccc(C)c(C)c4)CC3)c2c(=O)[nH]1` gave Pf Dd2 inh inactive.
